Screening data as filed in PubChem.
An excerpt weighted towards active compounds, which were near 3.3% of everything screened.
DRD3 antagonist = blocks the human D3 dopamine receptor; D3R cells, DiscoveRx beta-arrestin luminescence, antagonist mode; stronger effect = lower value; max response, negative = inhibition, %; AID 652054; 2.5% of 360,000 active; P35462; in the data active = max response below about -50%; inconclusive = no clear call, values can overlap the other calls; also: % is scaled to controls: 0 for no effect and ±100 for the full control effect
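Cells expressing the human receptor were seeded at 1500 cells/well, incubated overnight at 37 degrees C in 5% CO2, then exposed to library compounds with dopamine controls for 90 minutes at 37 degrees C before luminescent detection.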
LDHA inh = inhibitors of human lactate dehydrogenase A. purified LDHA, NADH/diaphorase-resazurin fluorescence; stronger effect = lower value. activity change, % (values are at about 110 or 230 µM). 0.15% of 480,000 active. P00338; in the data active = activity change below about -30%; inconclusive = mostly about -25% to -30%;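 also: plate controls were DMSO wells for no effect and wells without enzyme for full effect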
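Human LDH5 (2 nM) was incubated with 0.06 mM NADH and 0.2 mM pyruvate for 5 min at room temperature in Tris pH 7.4. Remaining NADH was coupled through diaphorase/resazurin, and resorufin fluorescence was read at 0 and 20 min.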
DRD3 agonist = D3 dopamine receptor (human) agonism; P35462; D3R DiscoveRx beta-arrestin cells, luminescence, 90 min; max activation, %; 0.58% of 410,000 active; in the data active = max activation above about 30%; also: 0% is about no effect
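Cells at 1500/well, incubated overnight, then treated with pinned compounds (dopamine as control) for 90 min at 37 degrees C. DiscoveRx reagent added for 30 - 60 minutes at room temperature; luminescence read.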
PI4K2A inh = inhibitors of human PI4K2A; AID 1346378; 0.13% of 420,000 active; activity change, negative = inhibition, % at 76.9 µM; purified PI4K2A, ADP-Glo luminescence, 1 h; stronger effect = lower value; Q9BTU6; in the data active = activity change below about -50%; inconclusive = mostly about -30% to -49%;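 also: -100% = wells without enzyme as full effect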
Target sequence (Q9BTU6 whole entry, looked up): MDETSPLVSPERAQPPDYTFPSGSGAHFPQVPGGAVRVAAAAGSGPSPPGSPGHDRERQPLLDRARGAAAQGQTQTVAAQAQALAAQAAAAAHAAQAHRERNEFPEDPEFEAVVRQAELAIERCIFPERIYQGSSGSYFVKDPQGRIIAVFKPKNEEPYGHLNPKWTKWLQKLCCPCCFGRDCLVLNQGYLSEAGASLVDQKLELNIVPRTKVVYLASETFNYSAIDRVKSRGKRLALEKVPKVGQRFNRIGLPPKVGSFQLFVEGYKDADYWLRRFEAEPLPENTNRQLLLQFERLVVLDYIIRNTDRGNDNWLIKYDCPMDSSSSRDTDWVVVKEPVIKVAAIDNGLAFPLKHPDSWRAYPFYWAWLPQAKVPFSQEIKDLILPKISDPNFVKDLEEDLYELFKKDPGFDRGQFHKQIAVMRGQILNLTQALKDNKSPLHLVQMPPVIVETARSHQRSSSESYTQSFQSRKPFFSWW
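ADP-Glo luminescence measured ADP generated by PI4K2A enzyme (4 ug/mL before mixing) with 1.2 mM PI substrate (pre-mix) and 300 microM ATP (pre-mix). Tris pH7.5 buffer with MgCl2, Triton X-100; 1 h reaction at ambient temperature.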
PI5P4K alpha inh = PI5P4K alpha (human) kinase inhibition; P48426; PI5P4Kalpha enzyme, ADP-Glo luminescence, 60 min; stronger effect = lower value; max response, %; 1.2% of 330,000 active; AID 652105; active = max response of -50% or lower; inconclusive = between -30% and -50%; inactive = -30% or higher; also: value at the top dose of about 77 µM; % is scaled to controls: 0 for no effect and ±100 for the full control effect
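qHTS, 1536-well: enzyme/substrate mix, compound by pin tool, 5 microM ATP final; RT 60 min; ADP-Glo reagents 1 (45 min) then 2 (30 min); luminescence.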
Numbers without * were called inactive; ? = inconclusive; . = no result given.

SMILES	DRD3 antagonist	LDHA inh	DRD3 agonist	PI4K2A inh	PI5P4K alpha inh
COc1ccccc1C(=O)Nc1nc2ccccc2s1	63	1	0	-71*	?
CCc1nnc(SCC(=O)N2CCc3ccccc32)n1CC	-15	-4	-8	7	-5
CC(C)CCn1c(SCC(=O)c2ccccc2)nc2c1c(=O)n(C)c(=O)n2C	.	2	.	.	.
Cc1ccccc1C(=O)NCC(C)C	.	-9	.	.	.
N=C1/C(=C\c2ccc(OC(=O)c3ccco3)cc2)C(=O)N=C2SC(N3CCCCC3)=NN12	3	4	-2	4	-52*
CCCN(CCC)CC(O)CN(c1cc([N+](=O)[O-])ccc1OC)S(=O)(=O)c1ccccc1 (stereo not given)	-65*	7	-1	4	6
COc1ccccc1OCC(O)COC(N)=O (stereo not given)	4	-7	-20	1	10
CC(C)CNC(=S)NNC(=O)c1csc2c1CCCC2	-57*	-9	-17	-3	.
O=C1Oc2ccccc2C(=O)/C1=C/N1CCN(c2ccccc2F)CC1	-59*	-1	-27	-2	0
Cc1ccc(CN2CCN(Cc3ccccc3C(F)(F)F)CC2)cc1	-72*	-25	-29	0	.
Cc1cccc(Nc2nc(-c3ccccn3)cs2)n1	-79*	9	-41	-2	.
CNC(=O)NC(=O)CSc1ccc(Br)cc1	.	10	.	.	.
COc1ccc(S(=O)(=O)N(CCCN2CCOCC2)Cc2cccc(OC)c2OC)cc1	-76*	-2	-12	1	8
O=[N+]([O-])c1cc2c(c3cccnc13)COCO2	-24	25	-10	2	-56*
Cc1ccc(N2CCN(CC(O)COc3ccccc3)CC2)cc1 (stereo not given)	-54*	-8	-17	3	6
CC(N)(CO)c1cccc(C(F)(F)F)c1 (stereo not given)	.	0	.	.	.
COc1ccc(C(=O)NCC(=O)OCC(=O)Nc2sccc2C#N)cc1OC	3	3	-1	-9	-58*
Fc1ccc(N2CCN(Cc3ccccn3)CC2)cc1	-20	-31*	-15	-3	-2
Cc1ccc(C)c2[nH]c(=O)c(C(c3nnnn3C(C)(C)C)N3CC=C(c4ccc(F)cc4)CC3)cc12 (stereo not given)	-51*	-8	-1	-3	-1
C=CCc1ccc(OCCCOc2ccc(C)cc2OC)c(OC)c1	15	4	3	0	2
OCCN1CCN(Cc2cc(Cl)c3cccnc3c2O)CC1	?	36	-29	-2	.
O=C(COc1ccc(F)cc1)NCCN1CCCC1	-57*	-6	-15	-3	4
Cc1ccc(S(=O)(=O)Oc2ccc3c(c2)O/C(=C\c2ccccc2C)C3=O)cc1	.	3	.	.	.
Cc1ccc(NC(=O)COc2cccc(/C=C3\SC(=S)N(CCC(=O)O)C3=O)c2)cc1Cl	-9	-36*	1	-4	1
Cc1cccc(C(=O)N(Cc2ccncc2)C2CC2)c1	.	6	.	.	.
SMILES	DRD3 antagonist	LDHA inh	DRD3 agonist	PI4K2A inh	PI5P4K alpha inh
O=c1[nH]c(CSc2nnnn2-c2ccccc2)nc2ccsc12	.	2	.	.	.
Cc1cccc(OCc2nn[nH]n2)c1C	-12	-5	68*	3	0
COc1cccc(-c2cc3onc(-c4ccccc4)c3c(=O)n2C)c1	27	-12	6	-3	10
O=C(c1cc(-c2ccc(Cl)cc2)n[nH]1)N1CCN(S(=O)(=O)c2ccc(Br)s2)CC1	.	-12	13	0	.
COc1cc(C(=O)O)cc2c1OCO2	.	0	.	.	.
COc1cccc(C(=O)CSc2nnnn2C)c1	-64*	-7	0	-3	2
